Results as given in the supplement of paper PMC7156485.
± gives the standard deviation of the averaged measurements.

What was measured:
Conditions in all cases: concentration: 10 µM; 24 h
[1] = test system: HCC1569; assay: cell number relative to DMSO (% of DMSO); higher = more cells (less growth inhibition / toxicity)
In short: (§1)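 Six fields per well were imaged at ×10 after the cells were fixed in 3.7% formaldehyde and stained with a rabbit anti-H1.0 antibody, an AlexaFluor 647 secondary and DAPI. The HCC1569 and TDF cells had been plated at 800 per well in 384-well plates (RPMI, 10% FBS) and treated in triplicate with compounds at 10 µM for 24 h at 37 °C. The values are the median of replicates of H1.0 nuclear intensity or cell number, as percent of the plate control. Smoothing for positional effects was applied to HCC1569 data.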

[2] = test system: TDF; assay: as above
In short: as §1

[3] = test system: TDF; assay: H1.0 immunofluorescence intensity relative to DMSO (% of DMSO); higher = stronger H1.0 induction, active = 120 or more
In short: as §1

[4] = test system: HCC1569; assay: H1.0 immunofluorescence intensity relative to DMSO (% of DMSO); higher = stronger H1.0 induction, active = 140 or more
In short: as §1
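Wherever H1.0 immunofluorescence intensity relative to DMSO is given: TDF is a line of transformed human dermal fibroblasts of mesenchymal origin.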
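Wherever cell number relative to DMSO is given: TDF denotes transformed human dermal fibroblasts of mesenchymal origin.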

Compound | cell number [1] | cell number [2] | H1.0 immunofluorescence intensity [3] | H1.0 immunofluorescence intensity [4]
Cl.NCCNC(=O)c1ccc(Cl)cc1 [Ro 16-6491 hydrochloride] | 100 | 102 | 94.8 (inactive) | 107 (inactive)
O=C(c1ccc(OCCN2CCCCC2)cc1)c1c(-c2ccc(O)cc2)sc2cc(O)ccc12 [Raloxifene] | 95.5 | 105 | 102 (inactive) | 127 (inactive)
O=C(c1cc2cc(O)ccc2[nH]1)c1cc2cc(O)ccc2[nH]1 [Flt-3 Inhibitor II] | 67.1 | 73 | 99.9 (inactive) | 195 (active)
CCCCC(C)(O)CC=CC1C(O)CC(=O)C1CCCCCCC(=O)O (centres undefined) [Misoprostol, free acid] | 100 | 85.8 | 95.6 (inactive) | 98.8 (inactive)
CC(=O)N[C@@H](CS)C(=O)O [N-Acetyl-L-Cysteine] | 98.1 | 115 | 109 (inactive) | 118 (inactive)
N[C@@H](CCCC(=O)O)C(=O)O [L-2-aminoadipic acid] | 105 | 109 | 99.8 (inactive) | 93.6 (inactive)
Cc1cnc(NC(=O)C2=C(O)c3ccccc3S(=O)(=O)N2C)s1 [Meloxicam] | 103 | 105 | 96.1 (inactive) | 104 (inactive)
CNC(=O)c1cc(Oc2ccc(NC(=O)Nc3ccc(Cl)c(C(F)(F)F)c3)cc2)ccn1 [Sorafenib] | 45.9 | 21.5 | 108 (inactive) | 68.6 (inactive)
CCOC([O-])=Nc1c[n+](N2CCOCC2)no1 [Molsidomine] | 106 ± 1.7 | 96.4 ± 7.5 | 101 (inactive) | 94 (inactive)
COC(=O)[C@@H](N)CSCC=C(C)CCC=C(C)CCC=C(C)C [S-Farnesyl-L-cysteine methylester] | 106 | 94.7 | 95.6 (inactive) | 103 (inactive)
O=C1Nc2ccccc2C1=Cc1c(Cl)[nH]c2ccccc12 [Cdk1 Inhibitor] | 56.6 | 9.63 | 149 (active) | 143 (active)
CC(=O)NCCc1c[nH]c2ccc(O)cc12 [N-Acetyl-5-hydroxytryptamine] | 101 | 101 | 93.3 (inactive) | 87.2 (inactive)
CC1=C(C(=O)O)N2C(=O)C(NC(=O)C(N)C3=CCC=CC3)C2SC1 (centres undefined) [Cephradine] | 100 | 115 | 93.5 (inactive) | 88.5 (inactive)
O=C(NCCO)c1cc(C(=O)NCCO)cc(C(=O)NCCO)c1 | 102 | 104 | 95.2 (inactive) | 96.8 (inactive)
CN1C(=O)CC(C(=O)O)C1c1cccnc1 (stereo not drawn) [Trans-4-Cotininecarboxylic acid] | 98.4 | 100 | 93.3 (inactive) | 85.3 (inactive)
CN1CCN(C2=Nc3ccccc3Oc3ccc(Cl)cc32)CC1.O=C(O)CCC(=O)O [Loxapine succinate] | 101 | 94.3 | 95.8 (inactive) | 110 (inactive)
O=c1oc2cc(O)ccc2c2oc3cc(O)ccc3c12 [Coumestrol] | 99.9 | 91.8 | 97.6 (inactive) | 94.6 (inactive)
CN1CCCC1c1cccnc1 (single isomer, unassigned; (-)) [(-)-Nicotine] | 99.2 | 114 | 94.2 (inactive) | 80 (inactive)
CCC=CCC=CCC=CCC=CCCCCC(=O)O.[Na] [6(Z), 9(Z), 12(Z), 15(Z)-Octadecatetraenoic acid] | 102 | 91.9 | 106 (inactive) | 102 (inactive)
Cc1cc(C)c(S(=O)(=O)Nc2cccc(C(F)(F)F)c2)c(C)c1 | 99.3 | 90 | 105 (inactive) | 104 (inactive)
CCCCCCCCCCCCCCCC(=O)NC(COP(=O)(O)O)C(=O)O (centres undefined) | 102 | 109 | 92 (inactive) | 98.9 (inactive)
CCCCCC=CCC=CCC=CCC=CCCCC(=O)O [Arachidonic acid] | 104 ± 6.4 | 93.9 ± 1.1 | 101 (inactive) | 105 (inactive)
COc1ccc(C(=O)NCc2cccnc2)cc1C(=O)NCc1cccnc1 [Picotamide] | 102.3 ± 0.66 | 103 ± 5.2 | 93.6 (inactive) | 103 (inactive)
CCN1CCN(C(=O)NC(C(=O)NC2C(=O)N3C2SC(C)(C)C3C(=O)O)c2ccccc2)C(=O)C1=O (centres undefined) [Piperacillin] | 101 | 100 | 95.4 (inactive) | 119 (inactive)
CS(=O)(=O)O.N=C(N)SCCc1ccc(OCc2ccc([N+](=O)[O-])cc2)cc1 | 88.6 | 78.2 | 125 (active) | 158 (active)
CN(C)CCCOC1C(C(O)CO)OC2OC(C)(C)OC21.Cl (centres undefined) [Amiprilose hydrochloride] | 101 | 106 | 82.4 (inactive) | 91.5 (inactive)

Compound | cell number [1] | cell number [2] | H1.0 immunofluorescence intensity [3] | H1.0 immunofluorescence intensity [4]
CCNC(=O)C1OC(n2cnc3c(NCc4ccccc4)ncnc32)C(O)C1O (centres undefined) [N6-Benzyl-5'-N-ethylcarboxamidoadenosine] | 77 | 57.3 | 103 (inactive) | 114 (inactive)
O=C1NC(=O)C(c2cn(CCCO)c3ncccc23)=C1c1cnccn1 [GSK-3b Inhibitor XI] | 106 | 119 | 88.7 (inactive) | 116 (inactive)
COc1c(N2CC3CCCNC3C2)c(F)cc2c(=O)c(C(=O)O)cn(C3CC3)c12.Cl (centres undefined) [Moxifloxacin.HCl] | 101 | 122 | 96.7 (inactive) | 97.9 (inactive)
CC(C)C(CO)Nc1nc(Nc2cc(N)cc(Cl)c2)c2ncn(C(C)C)c2n1 (centres undefined) | 60.6 | 45.9 | 111 (inactive) | 177 (active)
CC1C(=O)CCC2C1(C)CCC1C2(C)CCC2(C)C3CC(C)(C)CCC3(C)CCC12C (centres undefined) [Friedelin] | 99.5 | 102 | 96.1 (inactive) | 87.8 (inactive)
Cl.Cl.O=S(=O)(NCCNCC=Cc1ccc(Br)cc1)c1cccc2cnccc12 [H-89, Dihydrochloride] | 96.6 | 110 | 92.7 (inactive) | 129 (inactive)
Nc1ncnc2c1ncn2C1OC(C(=O)NC2CC2)C(O)C1O (centres undefined) [5'-(N-Cyclopropyl)carboxamidoadenosine] | 99.6 | 95.1 | 97.8 (inactive) | 93.6 (inactive)
O=c1ncnc2[nH][nH]cc1-2 [Allopurinol] | 103 | 109 | 97.1 (inactive) | 88.4 (inactive)
O=[N+]([O-])c1ccc(-c2nc(-c3ccc(F)cc3)c(-c3ccncc3)[nH]2)cc1 | 89.9 | 101 | 84.2 (inactive) | 139 (inactive)
O=C(NNC(=O)c1ccc(CNS(=O)(=O)c2ccc(F)c(Cl)c2)cc1)c1ccccc1 | 103 | 113 | 95.9 (inactive) | 105 (inactive)
CN1CC(O)C(O)C(O)C1CO (centres undefined) [N-Methyl-1-deoxynojirimycin] | 53 | 57 | 109 (inactive) | 185 (active)
O=C1NC(c2cccc([N+](=O)[O-])c2)=CCN1c1ccccc1O | 104 | 104 | 95.6 (inactive) | 94.9 (inactive)
CC(=O)OCC1(O)CC23CCC4c5ccoc5CCC4(C)C2CCC1C3 (centres undefined) [Cafestol acetate] | 103 | 98.6 | 97.6 (inactive) | 98.4 (inactive)
CCCCCC(O)CC=C1C(=O)C=CC1CC=CCCCC(=O)O (centres undefined) [D12-Prostaglandin J2] | 108 | 96.8 | 103 (inactive) | 106 (inactive)
CC(C)NCC(O)COc1ccc(CC(N)=O)cc1 (centres undefined) [Atenolol] | 99.9 | 102 | 94.7 (inactive) | 113 (inactive)
CCC1(O)CC2CN(CCc3c([nH]c4ccccc34)C(C(=O)OC)(c3cc4c(cc3OC)N(C=O)C3C(O)(C(=O)OC)C(OC(C)=O)C5(CC)C=CCN6CCC43C65)C2)C1.O=S(=O)(O)O (centres undefined) [Vincristine sulfate] | 57.3 ± 1 | 9.46 ± 1.6 | 167 (active) | 151 (active)
COC(=O)Nc1nc2ccc(C(=O)c3ccc(F)cc3)cc2[nH]1 [Flubendazole] | 65.9 | 9.66 | 151 (active) | 168 (active)
CC1CCN(C(=O)CC#N)CC1N(C)c1ncnc2[nH]ccc12 (centres undefined) [Tasocitinib] | 110 | 110 | 89.1 (inactive) | 73.7 (inactive)
CCCCCCCCCCCCCC=CC(O)C(N)CO (centres undefined) [Sphingosine] | 103 ± 4.4 | 101 ± 6.5 | 96.9 (inactive) | 98.4 (inactive)
CC1CNCCN1S(=O)(=O)c1cccc2cnccc12.Cl.Cl (centres undefined) | 101 | 105 | 88.4 (inactive) | 83 (inactive)
CC(=O)OCC(CCn1cnc2cnc(N)nc21)COC(C)=O [Famciclovir] | 103 | 97.4 | 99.2 (inactive) | 111 (inactive)
OCCC#Cc1nc(-c2ccc(F)cc2)c(-c2ccncc2)n1CCCc1ccccc1 | 91.8 | 105 | 82.7 (inactive) | 111 (inactive)
COc1cc(/C=C/C(=O)O)ccc1O [Ferulic acid] | 102 | 97.3 | 101 (inactive) | 92.2 (inactive)
Cc1nc2sccn2c(=O)c1CCN1CCC(=C(c2ccc(F)cc2)c2ccc(F)cc2)CC1 [Ritanserin] | 101 | 111 | 88.8 (inactive) | 105 (inactive)
CCCCCCC(O)CC=CCCCCCCCC(=O)O (centres undefined) [Ricinoleic acid] | 98.1 | 104 | 97.7 (inactive) | 101 (inactive)
